Source: PubChem
Only some compounds are listed: those with a hit (about 12% of all), similar ones and a draw of the others.
USP30 block = blocks human USP30 ubiquitin-rhodamine cleavage; purified USP30, Ub-rhodamine cleavage fluorescence; inhibition, % at 25 µM; hit rate 5.3% among 47,000; AID 1645860
USP28 block = inhibitors of human USP28 deubiquitinase; purified USP28, Ub-rhodamine cleavage fluorescence, 30 min; inhibition, % at 25 µM; Q96RU2; hit rate 3% among 47,000
Target sequence (Q96RU2 whole entry, looked up): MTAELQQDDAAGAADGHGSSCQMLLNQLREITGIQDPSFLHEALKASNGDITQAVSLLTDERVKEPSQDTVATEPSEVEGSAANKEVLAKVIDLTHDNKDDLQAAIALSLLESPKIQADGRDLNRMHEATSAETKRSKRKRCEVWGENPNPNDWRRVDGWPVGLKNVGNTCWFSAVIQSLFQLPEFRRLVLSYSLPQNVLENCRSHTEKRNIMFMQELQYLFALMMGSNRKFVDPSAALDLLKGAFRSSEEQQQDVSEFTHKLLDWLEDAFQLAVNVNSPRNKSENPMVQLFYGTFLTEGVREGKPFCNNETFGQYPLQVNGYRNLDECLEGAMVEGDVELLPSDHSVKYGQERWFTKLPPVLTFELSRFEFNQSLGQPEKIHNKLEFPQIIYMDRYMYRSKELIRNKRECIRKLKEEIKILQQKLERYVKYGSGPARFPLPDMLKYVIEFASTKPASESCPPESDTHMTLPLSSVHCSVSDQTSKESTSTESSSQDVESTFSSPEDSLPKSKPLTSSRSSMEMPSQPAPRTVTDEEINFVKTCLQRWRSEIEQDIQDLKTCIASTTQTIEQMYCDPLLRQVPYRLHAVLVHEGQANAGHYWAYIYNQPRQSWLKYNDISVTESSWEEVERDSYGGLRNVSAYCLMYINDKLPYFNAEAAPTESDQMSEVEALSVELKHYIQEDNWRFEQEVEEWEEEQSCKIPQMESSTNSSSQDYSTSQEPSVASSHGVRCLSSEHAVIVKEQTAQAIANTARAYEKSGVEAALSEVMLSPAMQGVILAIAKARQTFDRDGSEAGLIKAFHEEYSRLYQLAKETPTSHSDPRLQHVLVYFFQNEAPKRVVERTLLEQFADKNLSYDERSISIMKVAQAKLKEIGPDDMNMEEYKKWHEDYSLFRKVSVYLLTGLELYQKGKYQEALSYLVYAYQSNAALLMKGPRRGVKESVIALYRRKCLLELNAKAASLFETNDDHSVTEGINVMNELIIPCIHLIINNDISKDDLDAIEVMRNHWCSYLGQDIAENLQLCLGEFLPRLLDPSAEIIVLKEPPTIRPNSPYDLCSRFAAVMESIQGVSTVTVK
OTUD3 inh = inhibitors of human OTUD3 deubiquitinase; hit rate 0.7% among 47,000; inhibition, % at 25 µM; purified OTUD3, Ub-rhodamine fluorescence, 2 h; Q5T2D3; AID 1645858
USP17 inh = blocks human USP17 ubiquitin-rhodamine cleavage. A8MUK1. purified USP17, Ub-rhodamine cleavage fluorescence, 3 h. inhibition, % at 50 µM. hit rate 6.5% among 47,000
Active calls of the source: *; . = no result shown. Cut-off read from the data, not from the text of the source: active = inhibition above about 30%; inactive = the rest.

SMILES | USP30 block | USP28 block | OTUD3 inh | USP17 inh
CSc1ccc(CNC(=O)Cn2c(=O)[nH]c3c(-c4ccccc4)c[nH]c3c2=O)cc1 | -66.6 | -40.8 | -18.3 | -28.8
CCCS(=O)(=O)NCc1ccc2[nH]c(C)cc2c1 | . | . | 4.4 | 29.2
CC(C)=CCc1cccc2c(C3=C(O)C(=O)C(c4c[nH]c5c(CC=C(C)C)cccc45)=C(O)C3=O)c[nH]c12 | 42.6* | 51.9* | 30.8* | 71.7*
CCN(c1ccc(OC)cc1)S(=O)(=O)N1CCCC(C(=O)NCc2cccc(OC)c2OC)C1 (centres undefined) | 0.0 | -3.6 | -6.4 | -2.6
O=C(CCc1ccc(S(=O)(=O)N2CCOCC2)cc1)NC(c1ccccc1)c1ccccc1 | 29.9 | 10.5 | 6.4 | 5.7
CCn1c(-c2nnc(SCC(=O)NCCc3nc4ccccc4[nH]3)o2)cc2ccccc21 | . | . | 4.3 | 91.9*
Cn1c(SCC(=O)O)nnc1-c1ccc2c(c1)OCCCO2 | 0.3 | -10.7 | -2.3 | -6.6
Cc1ccc(OCC(=O)Nc2ccc(S(=O)(=O)N3CCc4ccccc43)cc2)c(Br)c1 | -248.3 | -69.2 | -45.9 | -26.4
Cc1cc(C)cc(C(=O)N2C[C@@H]3C[C@H](NC(=O)c4cccnc4)[C@H]2C3)c1 | . | . | 0.6 | 0.5
O=c1cc(CN2CCc3ccccc3C2)nc2nc(NCc3ccc(Cl)cc3)[nH]n12 | 48.6* | 30.3* | 18.3 | 28.4
CC1=C[C@H]2N(c3ccc(C)cc31)[C@H](C(=O)c1cccs1)[C@@H](C(=O)c1ccc(F)cc1)[C@]21C(=O)Nc2ccccc21 | -72.1 | 1.5 | -21.6 | 59.4*
O=C(CSc1nnc(Cc2ccccc2)o1)N1CCc2ccccc21 | 11.3 | -2.8 | -2.0 | 41.7*
O=S(=O)(Nc1ccc(Oc2ccccc2)cc1)c1ccccc1 | 63.7* | 60.2* | 23.7 | 69.6*
COc1ccc(S(=O)(=O)c2ccc(NC(=O)c3cccc(Cl)c3)cc2C#N)cc1 | 19.3 | -2.5 | -3.1 | 32.5*
CCc1ccc(NC(=O)c2cn(C)nc2S(=O)(=O)N2CCCCC2)cc1 | -10.5 | -6.6 | -4.3 | 0.0
CCC(=O)Nc1cccnc1-c1ccc(C(=O)NCc2ccc(F)cc2)cc1 | -9.9 | -4.5 | -3.3 | -8.9
COc1cc2c(cc1OC)-c1cc(N(C(C)=O)c3ccc4c5c(cccc35)CC4)nc(=O)n1CC2 | -96.2 | -16.0 | -24.6 | 37.7*
COc1ccc(C2NC3=NCN(C(C)C)CN3c3nc4ccccc4n32)cc1 (centres undefined) | 33.2* | 12.0 | 19.8 | 12.1
C#CCNC(=O)CC[C@H]1CNC(=O)[C@@H]2[C@@H](CCN2C2CCCCC2)N1C | 32.0* | 29.9 | 16.4 | -42.1
COc1cc2ncc(S(=O)(=O)c3ccc(C)cc3)c(Nc3ccc(F)cc3)c2cc1OC | -6.2 | 46.7* | -2.5 | -30.6
Cc1noc(-c2cccc(NC(=O)C3CC(=O)N(Cc4ccccc4)C3)c2)n1 (centres undefined) | -27.5 | -8.4 | -13.1 | -20.4
Cc1ccc(NC(=O)c2ccc3nnc(C4CN(c5ncccn5)CCN4C)n3c2)cn1 (centres undefined) | 14.9 | 10.5 | 5.5 | 1.7
Cc1nc(-c2ccc(C(=O)NCc3ccc(F)cc3)cc2)cs1 | 11.2 | 9.7 | 2.3 | 52.1*
CCOc1ccc(S(=O)(=O)Nc2ccc[nH]c2=O)cc1 | -1.3 | 15.8 | -1.6 | 87.4*
CC(C)NC(=O)N1CC[C@H]2N(C)CC[C@@]2(C(=O)Nc2cccnc2)CC1 | 8.6 | 3.8 | 2.8 | 2.5
SMILES | USP30 block | USP28 block | OTUD3 inh | USP17 inh
N#Cc1ccc(NC(=O)COC(=O)c2cc3ccccc3cc2O)cc1 | -12.8 | -0.9 | -10.6 | 2.3
CCn1ccc(C(=O)N2CCC3(CC2)Nc2cccnc2NC3=NCc2ccccc2)n1 | -350.7 | -118.6 | -74.8 | -77.3
Cc1ccccc1NC(=O)CN1C(=O)CC(c2ccccc2)S(=O)(=O)c2ccccc21 (centres undefined) | 6.0 | 13.7 | 13.8 | 23.5
O=C(COC(=O)c1cc(Cl)ccc1O)Nc1ccc2c(c1)OCCO2 | 18.9 | 13.9 | 16.2 | 60.0*
C[C@@H]1CO[C@@H]2C3=C(C(=O)C=CC3=O)[C@H]3OC(=O)[C@@H]4CCC5[C@@H]1CCC52C34 (some centres undefined) | 59.1* | 61.9* | 58.9* | 80.5*
CCn1c(Cn2cccn2)nc2cc(NC(=O)C3CCCCC3)ccc21 | 12.5 | 37.6* | 7.5 | -59.6
COc1ccc(-c2nc(-c3ccccc3)[nH]c2S(=O)(=O)CC(=O)Nc2ccc(F)cc2)cc1 | 22.0 | 20.1 | 11.5 | 35.6*
COc1ccccc1CNC(=O)c1nnn(-c2ccc(Cl)cc2)n1 | 34.5* | 24.1 | 22.8 | 19.1
O=C(c1ccc(OCC2CCN(C(=O)c3ccc(F)cc3)CC2)cc1)N1CCOCC1 | -12.0 | -6.6 | -0.7 | -6.2
O=C1NC(=N/N=C/c2ccccc2)SC1Cc1cc(C(F)(F)F)ccc1Cl (centres undefined) | 35.2* | 8.4 | 29.1 | 35.8*
O=S(=O)(C1CC1)N1CCOC2(CCCN(c3ncc(F)cn3)C2)C1 (centres undefined) | 35.3* | 14.6 | 12.9 | 16.2
O=C(c1cc(-c2ccc(Cl)cc2)n[nH]1)N1CCN(c2ccc(F)cc2)CC1 | 5.5 | -2.0 | 0.1 | 3.4
Cc1ccc(C)c(CN2CCC(CNC(=O)CCc3nnc4ccc(N5CCCC5)nn34)CC2)c1 | -47.8 | -5.4 | -15.4 | -18.6
CNC(=O)/C=C/C(C)=C/C(C)C(=O)c1ccc(N(C)C)cc1 (centres undefined) | -30.4 | 2.1 | 0.3 | 6.0
COc1cccc(C(=O)[C@H]2[C@]3(C(=O)Nc4ccccc43)[C@@H]3CCCN3[C@@]23C(=O)Nc2ccccc23)c1 | 12.8 | 11.2 | 4.6 | 3.9
CCCS(=O)(=O)N1CCc2ccc(NC(=O)c3ccccc3)cc2C1 | -0.3 | 3.2 | -0.1 | 0.3
COc1ccc(CNC(=O)CN(C(=O)CCC(=O)Nc2ccccn2)c2ccccc2F)cc1 | 7.4 | -0.1 | -12.5 | -3.0
CN(C)C=Nc1c(C#N)cnn1-c1ccc([N+](=O)[O-])cc1 | 73.9* | 18.7 | -0.6 | 17.4
Cn1cccc1C(=O)N1CCN(C2CCN(Cc3ccc(-n4cncn4)cc3)CC2)C(=O)C1 | -22.1 | -9.8 | -12.8 | -11.6
Cc1nnc(NC(=O)C(=O)c2cc(C)n(-c3ccc(Cl)cc3)c2C)s1 | -42.2 | 25.0 | 7.0 | 42.8*
COc1ccc(CCNC(=O)CCCCCn2c(=S)[nH]c3ccsc3c2=O)cc1OC | -26.4 | -17.9 | 4.7 | -15.0
O=C(NC1CCN(Cc2ccccc2)CC1)c1ccc(Cn2c(=O)c3ccccc3n(Cc3ccccc3F)c2=O)cc1 | 34.0* | 13.1 | 10.5 | 15.7
CSc1ncccc1C(=O)NC1(O)C(=O)c2ccccc2C1=O | 45.9* | 10.0 | 23.4 | 94.8*
COc1ccc(NC(=O)Cn2c(=O)n(CCC(=O)NC3CCCC3)c(=O)c3ccccc32)cc1Cl | 11.8 | 4.3 | 0.5 | 5.2
O=C(CC1SC(N2CCOCC2)=NC1=O)Nc1cccc([N+](=O)[O-])c1 (centres undefined) | 31.1* | 0.6 | 16.1 | 15.2
CC1(C)Oc2ccc(C(=O)N3CCC([C@@H]4NC(=O)N[C@H]5OCCC[C@H]54)CC3)cc2NC1=O | 31.8* | 7.5 | 5.6 | -0.8
CC12CCC(=O)N1c1ccccc1C(=O)N2c1ccc(F)cc1 (centres undefined) | 32.5* | 11.8 | 13.8 | 11.1
O=C(NC1CCCC1)c1ccc(Cn2c(=O)c3ccccc3n(Cc3ccc(F)cc3)c2=O)cc1 | 3.2 | 8.0 | 10.4 | 8.2
CCCOC(=O)c1cc(NC(=O)c2cccnc2)ccc1N1CCOCC1 | 21.1 | 8.2 | 6.1 | 5.4
